What all share (experiment): NCI-60 one-dose screen, 48 h (100 = growth as untreated, 0 = no growth, -100 = all killed)
In one experiment the test system is T-47D breast. To be noted: 10 µM unless noted.
A further experiment deals with BT-549 breast. The note with it: 10 µM unless noted.
A further experiment relates to MDA-MB-435 melanoma. The note with it: 10 µM unless noted.
The subject of a further experiment is SW-620 colon. The note with it: 10 µM unless noted.
For the next experiment, the system named is MCF7 breast. To be noted: 10 µM unless noted.
For another experiment, the system named is HCT-116 colon. The note with it: 10 µM unless noted.
The subject of a further experiment is HCC-2998 colon. To be noted: 10 µM.
A further experiment concerns KM12 colon. The note with it: 10 µM unless noted.

We go through 14 molecules from PubChem BioAssay (NCI).

The panel holds about 83,000 compounds, 20% with a hit somewhere; the sample as a whole holds those more often.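 The endpoint reported here, percent growth, reads 100 for growth as untreated, 0 for no net growth and -100 for all cells dead.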 Values without a mark were called inactive. Activity calls are given as the source filed them. How the source made its calls: active means growth percent below 10; inactive means the rest.

Turning to `CCCCCCCC(=O)SCC/C=C/[C@@H]1CC(=O)NCc2cc(ccn2)C2=N[C@@](C)(CS2)C(=O)N[C@@H](C(C)C)C(=O)O1`, the growth in the experiment with T-47D breast is -6.31% (active); in the experiment on BT-549 breast it was 36.4%; in the experiment on MDA-MB-435 melanoma it was -22.1% (active); in the experiment with SW-620 colon it was -1.73% (active); with MCF7 breast, 14.1%; in the experiment with HCT-116 colon, -17.2% (active). The growth was -67.8% (active) in the experiment on HCC-2998 colon and -3.5% (active) in the experiment on KM12 colon.
As to `[2H]C1([2H])[C@H](C)O[C@H](C)C([2H])([2H])N1c1ccc(NC(=O)c2cccc(-c3ccc(OC(F)(F)F)cc3)c2C)cn1`, the growth in the experiment with T-47D breast is 41.7%; in the experiment on BT-549 breast, 63.9%; in the experiment with MDA-MB-435 melanoma it was 73.4%; in the experiment with SW-620 colon, 90%; in the experiment with MCF7 breast it was 66.8%; in the experiment with HCT-116 colon, 56.9%. The growth in the experiment on HCC-2998 colon is 82.4%; with KM12 colon, 73.2%.
Consider `Cc1oc2c(C(=O)N/N=C\c3ccc(O)cc3O)c[nH]c2c1C`, for which the growth in the experiment with T-47D breast is 25.7%; with BT-549 breast, -8.94% (active); in the experiment with MDA-MB-435 melanoma, 42.8%; with SW-620 colon, 39.3%; with MCF7 breast, 8.09% (active); in the experiment with HCT-116 colon, 10.8%. In addition, the growth in the experiment with HCC-2998 colon is 9.7% (active); with KM12 colon it was 28.9%.
`CN1CCN(c2nc(C3=C(c4c[nH]c5ccccc45)C(=O)NC3=O)c3ccccc3n2)CC1`: the growth with T-47D breast was 102%; in the experiment on BT-549 breast, 91%; in the experiment on MDA-MB-435 melanoma, 41.8%; in the experiment on SW-620 colon it was 48.4%; with MCF7 breast, 95.1%; in the experiment on HCT-116 colon, 32.4%. For the same molecule, the growth in the experiment with HCC-2998 colon was 19.2%; with KM12 colon, 36.1%.
With `CNC(=O)c1cc(Oc2ccc(NC(=O)Nc3cc(C(C)(C)C)nn3-c3ccc4ncccc4c3)c(F)c2)ccn1`, the growth with T-47D breast is -17.7% (active); with BT-549 breast, -38.2% (active); in the experiment with MDA-MB-435 melanoma it was -88% (active); in the experiment on SW-620 colon it was -0.427% (active); in the experiment on MCF7 breast, -6.46% (active); in the experiment on HCT-116 colon it was -51.8% (active). Besides, the growth in the experiment with HCC-2998 colon is -31.5% (active); with KM12 colon, -23.8% (active).
For the molecule `Cc1ccc(C(=O)Nc2ccc(CN3CCN(C)CC3)c(C(F)(F)F)c2)cc1C#Cc1cnc2cccnn12`, the growth in the experiment on T-47D breast is -70.9% (active); in the experiment with BT-549 breast it was -97.7% (active); in the experiment with MDA-MB-435 melanoma, -98.2% (active); in the experiment on SW-620 colon, -87.6% (active); with MCF7 breast it was -74.1% (active); in the experiment on HCT-116 colon, -85.3% (active). Moreover, the growth with HCC-2998 colon was -91.8% (active); with KM12 colon, -91.3% (active).
As to `CCN1CCN(c2cc(C)nc(N(CCCNc3ccnc4cc(Cl)ccc34)Cc3cccs3)n2)CC1`, the growth with T-47D breast was -18.7% (active); with BT-549 breast, -20.6% (active); in the experiment on MDA-MB-435 melanoma it was -79.8% (active); in the experiment on SW-620 colon, -8.17% (active); in the experiment with MCF7 breast, 12.3%; in the experiment with HCT-116 colon it was 10.8%. For the same molecule, the growth in the experiment on HCC-2998 colon is -27.2% (active); in the experiment with KM12 colon it was 35.4%.
For the molecule `CN(C)C[C@@H]1CCn2cc(c3ccccc32)C2=C(C(=O)NC2=O)c2cn(c3ccccc23)CCO1`, the growth with T-47D breast was 21.2%; in the experiment on BT-549 breast, -3.62% (active); in the experiment on MDA-MB-435 melanoma, 20.2%; in the experiment with SW-620 colon, -57.6% (active); in the experiment on MCF7 breast, -58.8% (active); in the experiment on HCT-116 colon it was -69.4% (active). Moreover, the values for the growth in the experiment on HCC-2998 colon and with KM12 colon were 22% and 3.55% (active), respectively.
Regarding `COC(=O)N[C@@H](C)CNc1nccc(-c2cn(C(C)C)nc2-c2cc(Cl)cc(NS(C)(=O)=O)c2F)n1`, the growth is 79.3% with T-47D breast; 72.9% with BT-549 breast; 25.5% in the experiment on MDA-MB-435 melanoma; 52.7% in the experiment on SW-620 colon; 95.2% in the experiment on MCF7 breast; 19.5% with HCT-116 colon. Further, the growth in the experiment on HCC-2998 colon was 69.6%; in the experiment on KM12 colon, 69.7%.
Regarding `Cc1ncc(-c2ccnc(Nc3ccc(S(C)(=O)=O)cc3)n2)n1C(C)C`, the growth in the experiment with T-47D breast is -12.3% (active); in the experiment with BT-549 breast it was -11.4% (active); in the experiment on MDA-MB-435 melanoma, -45.2% (active); in the experiment on SW-620 colon, 0.356% (active); in the experiment on MCF7 breast it was 2.6% (active); in the experiment on HCT-116 colon, -0.0408% (active). In addition, the figures for the growth in the experiment on HCC-2998 colon and in the experiment on KM12 colon were -15.6% (active) and -68.7% (active), respectively.
With `CCCCCCC1(/C=N/NC(N)=O)NC(=O)NC1=O` (configuration not stated), the growth in the experiment on T-47D breast is 87.8%; in the experiment on BT-549 breast, 94.1%; with MDA-MB-435 melanoma it was 101%; with SW-620 colon, 104%; with MCF7 breast, 91.2%; in the experiment with HCT-116 colon it was 84.2%. The growth was 94.5% in the experiment with HCC-2998 colon and 97% in the experiment on KM12 colon.
As to `CC(C)Nc1cc(-c2c[nH]c(C(=O)N[C@H](CO)c3cccc(Cl)c3)c2)c(Cl)cn1`, the growth was 34.7% in the experiment on T-47D breast; 57.3% in the experiment on BT-549 breast; 21.7% with MDA-MB-435 melanoma; 20.6% with SW-620 colon; 27.9% in the experiment on MCF7 breast; 15.7% with HCT-116 colon. Besides, the values for the growth with HCC-2998 colon and in the experiment on KM12 colon were -10.9% (active) and 18.7%, respectively.
With `COc1cc(Nc2c(C#N)cnc3cc(OCCCN4CCN(C)CC4)c(OC)cc23)c(Cl)cc1Cl`, the growth in the experiment with T-47D breast was 59.4%; with BT-549 breast, 85.2%; with MDA-MB-435 melanoma it was 31.1%; in the experiment on SW-620 colon, 37%; with MCF7 breast, 58.3%; with HCT-116 colon it was 23.3%. In addition, the results for the growth in the experiment on HCC-2998 colon and in the experiment with KM12 colon were 26.9% and 32.9%, respectively.
As to `O=C1C=CC2(NN=C(c3ccccc3)N2c2ccc(Cl)cc2)c2cccc(O)c21` (configuration not stated), the growth in the experiment with T-47D breast was 87.2%; in the experiment with BT-549 breast, 33.5%; in the experiment on MDA-MB-435 melanoma, -91.5% (active); in the experiment with SW-620 colon it was 52.5%; with MCF7 breast, 45.4%; in the experiment on HCT-116 colon it was 26.1%. The growth is 64.4% in the experiment with HCC-2998 colon and 58.6% with KM12 colon.
